High-throughput results deposited in PubChem BioAssay by several laboratories.
M18AAP inhibitor: PfM18AAP enzyme inhibition; recombinant PfM18AAP, H-Glu-NHMec fluorogenic cleavage; inhibition, % at 7.35 µM; 290,000 compounds, 1.2% hits;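 active = inhibition above the campaign mean inhibition over all tested compounds plus 3 SD, cut at about 28% in these data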
GASC-1 inh: human JMJD2C demethylase inhibition; inhibition, % at 2.35 µM; GST-JMJD2C(1-420) H3K9me3 demethylation, DELFIA europium; Q9H3R0; 330,000 compounds, 0.069% hits;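 active = more than half of a compound's replicate wells show inhibition beyond 50%, single wells judged on their own value; inconclusive = some, but no more than half, of replicates pass 50% inhibition; inactive = no replicate passes 50% inhibition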;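 also: signal counts dimethyl H3K9 product captured on neutravidin plate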
Target sequence (Q9H3R0 1-420 limits assumed): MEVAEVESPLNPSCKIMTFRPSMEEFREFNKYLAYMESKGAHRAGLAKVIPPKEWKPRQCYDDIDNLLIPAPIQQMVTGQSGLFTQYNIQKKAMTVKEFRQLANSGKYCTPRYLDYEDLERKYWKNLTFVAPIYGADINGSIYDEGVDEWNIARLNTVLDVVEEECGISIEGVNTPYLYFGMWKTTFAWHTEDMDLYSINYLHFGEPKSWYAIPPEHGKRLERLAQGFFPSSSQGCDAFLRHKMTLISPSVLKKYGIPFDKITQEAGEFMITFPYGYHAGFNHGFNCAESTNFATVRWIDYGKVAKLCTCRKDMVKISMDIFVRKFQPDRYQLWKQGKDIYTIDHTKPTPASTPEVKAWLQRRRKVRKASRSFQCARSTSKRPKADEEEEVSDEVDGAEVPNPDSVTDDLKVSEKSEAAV
ALR inh: blocks human ALR sulfhydryl oxidase activity. P55789. purified ALR, DTT oxidation, H2O2 HRP-luminol luminescence. inhibition, % (concentration not given with the values). 290,000 compounds, 3.8% hits. AID 485317;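 active = mean replicate inhibition above about 79%, with every replicate also reaching it, limit read from the data; inconclusive = only one of the two criteria met; inactive = mean below limit and not every replicate reaching it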
Target sequence (P55789 whole entry, looked up): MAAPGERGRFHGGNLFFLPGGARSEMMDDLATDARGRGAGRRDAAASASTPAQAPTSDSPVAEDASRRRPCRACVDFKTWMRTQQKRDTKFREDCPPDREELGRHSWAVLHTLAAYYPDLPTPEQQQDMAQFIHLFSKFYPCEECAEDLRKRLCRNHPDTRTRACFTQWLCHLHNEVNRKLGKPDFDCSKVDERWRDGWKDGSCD
SMARCA2 activ: SMARCA2 function activation, primary screen. MG213 cells, MMTV-luciferase reporter, dexamethasone, overnight. activation, % at 9.1 µM. 370,000 compounds, 1% hits. AID 652017; in the data active = activation above about 7.8%
Exocytosis inh: blocks lytic granule exocytosis; TALL-104 LAMP-1 surface exposure, flow cytometry; cells stimulated with thapsigargin and PMA; AID 651702; 360,000 compounds, 0.66% hits; inhibition, % at 10 µM;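 active = inhibition above about 55%, limit read from the data; inconclusive = no clear call, values can overlap the other calls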
MIN6 prolif: induces beta-cell replication in MIN6 cells; 330,000 compounds, 0.29% hits; MIN6 cells proliferation, ATPlite luminescence, 48 h; cells starved in 0.2% serum; 100% = growth in 10% serum; proliferation, % at 10 µM;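 active = compounds whose signal lies at least 3.5 SD above the mean of all wells on their plate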
Large screens that a line does not name were inactive. An excerpt weighted towards active compounds, which were near 5.4% of everything screened.

CNC(=S)N(CCc1c(C)[nH]c2ccc(OC)cc12)Cc1cccnc1	none
COc1ccccc1OCCC(=O)N1CCN(c2ccccc2OC)CC1	ALR inh 82.3
CC(C)CN1C(=O)C[C@@]2(C(=O)N(C)c3ccc(NS(=O)(=O)c4ccc(F)cc4)cc32)C1c1ccccc1 (some centres not stated)	none (no result: M18AAP inhibitor, GASC-1 inh, ALR inh, Exocytosis inh, MIN6 prolif)
CCNC(=S)N(CCc1c(C)[nH]c2ccc(Cl)cc12)Cc1cccnc1	none
CN1C(c2ccc(F)cc2)=CS/C1=C(/C#N)c1nnc(N2CCOCC2)n1-c1ccccc1	ALR inh 98
CS(=O)(=O)N1CCN=C1SCc1cccc(F)c1	ALR inh 81
O=C(N[C@H](Cc1ccccc1)C(=O)NCCCc1ccccc1)[C@H]1O[C@@H](n2ccc(=O)[nH]c2=O)[C@H](O)[C@@H]1O	none (no result: M18AAP inhibitor, GASC-1 inh, ALR inh, Exocytosis inh, MIN6 prolif)
COc1ccc(NC(=S)Nc2ccc3cn[nH]c3c2)cc1	ALR inh 100
COc1ccc(N2CCN(C(=O)c3ccc(CS(=O)c4cccc(C)c4)o3)CC2)cc1 (configuration not stated)	ALR inh 99
CN(C)c1ccc(CC2C(=O)Nc3ccccc32)cc1 (configuration not stated)	M18AAP inhibitor 31, ALR inh 98
Cc1nnc(SCC(=O)c2ccc(S(=O)(=O)N3CCOCC3)cc2)n1-c1ccccc1	ALR inh 94
CC(=O)Nc1ccc(Nc2nc3ccccc3nc2NS(=O)(=O)c2ccccc2)cc1	ALR inh 98
O=C(NNS(=O)(=O)c1ccc(C(=O)NC2CCCC2)cc1)c1ccncc1	ALR inh 99
COc1cc(C(C[N+](=O)[O-])c2c(-c3ccccc3)cc3ccccn23)cc(OC)c1OC (configuration not stated)	none
O=C(NCCc1ccccc1)OCc1cn(-c2ccc(F)cc2)nn1	none (no result: M18AAP inhibitor, GASC-1 inh, ALR inh, Exocytosis inh, MIN6 prolif)
O=C(c1cc(Br)cc(Br)c1)N1CCC(Oc2cccnc2)CC1	none (no result: M18AAP inhibitor, GASC-1 inh, ALR inh, Exocytosis inh, MIN6 prolif)
COc1cccc(OCC(O)CN2CCN(c3ccc(Cl)cc3)CC2)c1 (configuration not stated)	none
C=CCN1C(=O)[C@H](CC(=O)NCc2cccc3ccccc23)[C@@]2(C(=O)OCC)CCCC=C12	none (no result: M18AAP inhibitor, GASC-1 inh, ALR inh, Exocytosis inh, MIN6 prolif)
CN(C)c1ccc(/C=N/NC(=O)CCCO)cc1	ALR inh 96
Nc1nc(SCC(=O)c2cccc([N+](=O)[O-])c2)n[nH]1	ALR inh 82.8
CC(=O)C1=C(C)NC(SCC(N)=O)=C(C#N)C1c1ccco1 (configuration not stated)	none
C#CCN1CC(N(C)CCOC(=O)CSc2ccccc2)CS1(=O)=O (configuration not stated)	none (no result: M18AAP inhibitor, GASC-1 inh, ALR inh, Exocytosis inh, MIN6 prolif)
C=CCn1c(SCC(=O)c2ccc(O)c(O)c2)nnc1-c1cccc(C)c1	none (no result: M18AAP inhibitor)
Cc1cc(-c2nnc(SCC(=O)Nc3cccc4ccccc34)n2N)n[nH]1	none (no result: M18AAP inhibitor, GASC-1 inh, ALR inh, Exocytosis inh, MIN6 prolif)
Cc1cccc(N2CCN(C(=O)c3ccc(CS(=O)Cc4cccc(Cl)c4)o3)CC2)c1C (configuration not stated)	ALR inh 100
CCOc1c(Br)cc(CNc2ccc(N3CCN(C(C)=O)CC3)cc2)cc1OC	ALR inh 98
COc1ccc(/C(C)=N/Nc2ccc(C(=O)O)cc2)cc1OC	M18AAP inhibitor 29 (no result: ALR inh)
COc1ccc(S[C@]2(C(=O)N3CCCC3)CC(=O)N(c3ccc4c(ccn4C)c3)[C@@H]2c2ccc(OC)cc2)cc1	none (no result: M18AAP inhibitor, GASC-1 inh, ALR inh, Exocytosis inh, MIN6 prolif)
CN(C)/C=N/c1nc(-c2ccc3c(c2)OCO3)cs1	ALR inh 97.5
COc1ccc(-n2cnc3cc(NS(=O)(=O)c4ccccc4)ccc32)cc1	none (no result: ALR inh)
COc1ccc(/C=C(\C#N)C(=O)NC(C)c2ccccc2)cc1O (configuration not stated)	ALR inh 87
CS(=O)(=O)c1nc(-c2cccs2)cc(C(F)(F)F)n1	ALR inh 98.5 (no result: SMARCA2 activ, Exocytosis inh)
Cc1ccc(NCc2n[nH]c(=S)n2-c2ccccc2)cc1	ALR inh 98
CC1CCC2(CC1)SCC(=O)N2c1ccc(F)cc1 (configuration not stated)	ALR inh 98.8
COC(=O)/C=c1/sc2nc3ccccc3n2c1=O	none
NNC(=O)c1ccc(COc2cccc3cccnc23)cc1	ALR inh 98
Cc1n[nH]c(C)c1S(=O)(=O)NC(C)Cc1ccccn1 (configuration not stated)	none (no result: M18AAP inhibitor, GASC-1 inh, ALR inh, Exocytosis inh, MIN6 prolif)
O=C(OC12CCCN(C1)/C(=C/c1cccnc1)C2)c1ccco1 (configuration not stated)	none (no result: M18AAP inhibitor, GASC-1 inh, ALR inh, Exocytosis inh, MIN6 prolif)
CC(C)CCn1c(-c2nonc2N)nc2ccccc21	none
COc1cc(/C=N/Nc2ccc(S(N)(=O)=O)cc2)cc(OC)c1OC	ALR inh 93
COc1cccc(-c2cnc(C(O)c3ccc(C)cc3)[nH]2)c1 (configuration not stated)	none (no result: M18AAP inhibitor, GASC-1 inh, ALR inh, MIN6 prolif)
c1ccc(CNc2ncnc3ccccc23)cc1	none
CCNc1cccc2c1C(=O)N(C)C2=O	SMARCA2 activ 7.8 (no result: ALR inh)
N#Cc1ccc(/C=C2\CC3(OC(=O)c4cccc(F)c4)CCCN2C3)cc1 (configuration not stated)	none (no result: M18AAP inhibitor, GASC-1 inh, ALR inh, Exocytosis inh, MIN6 prolif)
O=[N+]([O-])c1cccc(C(=Nc2ccccc2)NO)c1	none
Nc1ccc2c(c1)nc(Cc1ccccc1)n2CCO	ALR inh 97
O=C(NNC(=S)Nc1ccc(Br)cc1)c1ccccc1Br	ALR inh 99
O=C1CC(O)C(Cc2ccccc2)N1 (configuration not stated)	none (no result: M18AAP inhibitor, GASC-1 inh, ALR inh, Exocytosis inh, MIN6 prolif)
O=C(CSc1nc2ccccc2n1Cc1ccccc1Cl)N/N=C\c1cccc(Oc2ccccc2)c1	none (no result: M18AAP inhibitor, GASC-1 inh, ALR inh, Exocytosis inh, MIN6 prolif)
CCN(CC)CCNC(=O)C12CC3CC(CC(C3)C1)C2	none
COc1ccccc1CNC(=O)CSc1ccc(-c2cccc([N+](=O)[O-])c2)nn1	ALR inh 84
CCOc1cc(/C=N/NC(=O)Nc2ccccc2)ccc1O	ALR inh 99
CCOc1ccc(C(=O)CC(Sc2ccc(C)cc2)C(=O)O)cc1 (configuration not stated)	ALR inh 95.5
CC(C)n1nnnc1C1c2ccccc2OCC(=O)N1Cc1cccc(C(F)(F)F)c1 (configuration not stated)	none (no result: M18AAP inhibitor, GASC-1 inh, ALR inh, Exocytosis inh, MIN6 prolif)
COc1cc(/C=N/n2c(=S)[nH]nc(C)c2=O)cc([N+](=O)[O-])c1O	M18AAP inhibitor 29
CCC(Sc1ccc(C(=O)O)cc1)C(=O)O (configuration not stated)	none
Cc1ccc(-c2nc3ncccn3c2NC(=O)c2cccc(C)c2)cc1	none (no result: M18AAP inhibitor, GASC-1 inh, ALR inh, Exocytosis inh, MIN6 prolif)
Cc1ccc(Nc2c(-c3ccc(N4CCOCC4)cc3)nc3cnccn23)cc1	ALR inh 99
COc1ccc(CN2C(=O)CN(S(C)(=O)=O)CC2(C)c2nnnn2C2CCCCC2)cc1 (configuration not stated)	none (no result: M18AAP inhibitor, GASC-1 inh, ALR inh, Exocytosis inh, MIN6 prolif)
Cc1cc(C)c(S(=O)(=O)/N=C2/C=C(SCC(=O)O)C(=O)c3ccccc32)cc1C	Exocytosis inh 79 (no result: GASC-1 inh, ALR inh, SMARCA2 activ)
O=C(CN1C(=O)/C(=C/c2cccc(Cl)c2)SC1=S)NC1C=CS(=O)(=O)C1 (configuration not stated)	M18AAP inhibitor 30
CC(C)[C@H](NC(=O)c1ccccc1)C(=O)N1CCC[C@H]1C(=O)NCc1ccccc1	none (no result: M18AAP inhibitor, GASC-1 inh, ALR inh, Exocytosis inh, MIN6 prolif)
